Where “and” joins values, the source holds several entries; their conditions need not be identical. Identical values can stand only once. About 2,000 (36%) of roughly 5,500 compounds were called active. Inconclusive results (about 18%) are left out. Cut-off read from the data, not from the text of the source: active = normalized growth mostly below about 0.91 (no sharp cut-off); inconclusive = no clear call, values can overlap the other calls; inactive = mostly above about 0.92. The list shows a part of the results.
Assay: chemical genetic growth profiling, strain panel (AID 1159580);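 note: tested at 20 µM; growth read once vehicle control cultures reached saturation at 30 °C; 1 = growth at the plate median or of vehicle wells; lower values mean less growth of the strain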
Details: S. cerevisiae deletion strains, growth OD

Measured: normalized growth

NC(=O)c1cc[n+](CC2=C(C(=O)O)N3C(=O)C(NC(=O)C(c4ccccc4)S(=O)(=O)[O-])C3SC2)cc1 (centres undefined)
inactive: locus YAL013W, strain DEP1, active compounds read low 0.983 | locus YAL021C, strain ccr4, active compounds read low 1.01 | locus YAL026C, strain drs2, active compounds read low 0.997 | locus YAL030W, strain snc1, active compounds read low 1.01 | locus YBL061C, strain skt5, active compounds read low 0.994 | locus YBR009C, strain hhf1, active compounds read low 1.02 | locus YBR021W, strain FUR4, active compounds read low 0.97 | locus YBR023C, strain chs3, active compounds read low 0.997 | locus YBR171W, strain sec66, active compounds read low 1 | locus YBR229C, strain ROT2, active compounds read low 0.989 | locus YBR231C, strain swc5, active compounds read low 1 | locus YBR279W, strain paf1, active compounds read low 0.993 | locus YCL011C, strain gbp2, active compounds read low 1.02 | locus YCL016C, strain dcc1, active compounds read low 1.01 | locus YCL029C, strain bik1, active compounds read low 0.992 | locus YCL069W, strain vba3, active compounds read low 1.02 | locus YCR088W, strain abp1, active compounds read low 0.987 | locus YDL005C, strain med2, active compounds read low 0.998 | locus YDL035C, strain GPR1, active compounds read low 0.989 | locus YDL040C, strain nat1, active compounds read low 1 | locus YDL074C, strain BRE1, active compounds read low 1.02 | locus YDL101C, strain DUN1, active compounds read low 0.994 | locus YDL134C, strain PPH21, active compounds read low 0.973 | locus YDL185W, strain tfp1, active compounds read low 0.995 | locus YDL192W, strain arf1, active compounds read low 0.984 | locus YDR001C, strain nth1, active compounds read low 0.99 | locus YDR069C, strain doa4, active compounds read low 0.98 | locus YDR101C, strain arx1, active compounds read low 1 | locus YDR137W, strain rgp1, active compounds read low 1.02 | locus YDR150W, strain NUM1, active compounds read low 0.988 | locus YDR159W, strain sac3, active compounds read low 0.997 | locus YDR162C, strain NBP2, active compounds read low 0.981 | locus YDR195W, strain ref2 0.988 | locus YDR297W, strain sur2, active compounds read low 1 | locus YDR318W, strain mcm21, active compounds read low 0.986 | locus YDR334W, strain swr1, active compounds read low 0.994 | locus YDR335W, strain msn5, active compounds read low 0.984 | locus YDR388W, active compounds read low 0.992 | locus YDR392W, strain spt3, active compounds read low 1.04 | locus YDR502C, strain sam2, active compounds read low 0.987 | locus YEL003W, strain gim4, active compounds read low 0.985 | locus YEL037C, strain rad23, active compounds read low 0.999 | locus YEL061C, strain CIN8 (second series), active compounds read low 0.99 | locus YEL061C, strain CIN8, active compounds read low 0.994 | locus YER015W, strain faa2, active compounds read low 1.02 | locus YER016W, strain bim1, active compounds read low 0.99 | locus YER110C, active compounds read low 0.986 | locus YER111C, strain swi4, active compounds read low 0.995 | locus YER155C, strain BEM2 (second series), active compounds read low 0.986 | locus YER155C, strain BEM2, active compounds read low 0.978 | locus YER167W, strain BCK2, active compounds read low 0.98 | locus YFR010W, strain ubp6, active compounds read low 0.974 | locus YGL078C, strain dbp3, active compounds read low 0.988 | locus YGL086W, strain mad1, active compounds read low 0.978 | locus YGL167C, strain pmr1, active compounds read low 0.984 | locus YGL173C, strain kem1, active compounds read low 1.01 | locus YGL227W, strain vid30, active compounds read low 1.01 | locus YGL240W, strain doc1, active compounds read low 0.997 | locus YGL248W, strain PDE1, active compounds read low 0.976 | locus YGL253W, strain hxk2, active compounds read low 0.992 | locus YGR078C, strain PAC10, active compounds read low 1.01 | locus YGR135W, strain pre9, active compounds read low 0.957 | locus YGR229C, strain SMI1, active compounds read low 0.958 | locus YGR252W, strain gcn5, active compounds read low 0.937 | locus YHR013C, strain ard1, active compounds read low 1 | locus YHR027C, strain rpn1, active compounds read low 1.01 | locus YHR030C, strain SLT2, active compounds read low 0.986 and 1.08 | locus YHR079C, strain IRE1 (second series), active compounds read low 0.996 | locus YHR079C, strain IRE1, active compounds read low 1.11 | locus YHR094C, strain hxt1, active compounds read low 0.984 | locus YHR129C, strain ARP1, active compounds read low 0.988 | locus YHR142W, strain chs7, active compounds read low 0.993 | locus YHR200W, strain rpn10, active compounds read low 0.986 | locus YIL066C, strain RNR3, active compounds read low 0.995 | locus YIL073C, strain SPO22, active compounds read low 0.96 | locus YIL125W, strain kgd1, active compounds read low 0.992 | locus YIR030C, strain dcg1, active compounds read low 0.99 | locus YJL092W, strain hpr5, active compounds read low 0.995 | locus YJL095W, strain BCK1 (second series), active compounds read low 0.99 | locus YJL095W, strain BCK1, active compounds read low 1.02 and 1.05 | locus YJL115W, strain asf1, active compounds read low 0.988 | locus YJL129C, strain trk1, active compounds read low 0.962 | locus YJL134W, strain LCB3, active compounds read low 0.985 | locus YJL154C, strain vps35, active compounds read low 0.998 | locus YJL164C, strain tpk1, active compounds read low 1.02 | locus YJL166W, strain qcr8, active compounds read low 1 | locus YJL168C, strain set2, active compounds read low 0.998 | locus YJL187C, strain SWE1 (second series), active compounds read low 1.01 | locus YJR043C, strain POL32, active compounds read low 0.993

Source: PubChem BioAssay AID1159580 (chemical genetic matrix, 2015)
